Source: ChEMBL document CHEMBL2218924, “A broad activity screen in support of a chemogenomic map for kinase signalling research and drug discovery” (Biochem J, 2013)

molecular target: T1, Myotonin-protein kinase (Homo sapiens) (UniProt Q09013); details: at 10 µM
T1 sequence (whole entry): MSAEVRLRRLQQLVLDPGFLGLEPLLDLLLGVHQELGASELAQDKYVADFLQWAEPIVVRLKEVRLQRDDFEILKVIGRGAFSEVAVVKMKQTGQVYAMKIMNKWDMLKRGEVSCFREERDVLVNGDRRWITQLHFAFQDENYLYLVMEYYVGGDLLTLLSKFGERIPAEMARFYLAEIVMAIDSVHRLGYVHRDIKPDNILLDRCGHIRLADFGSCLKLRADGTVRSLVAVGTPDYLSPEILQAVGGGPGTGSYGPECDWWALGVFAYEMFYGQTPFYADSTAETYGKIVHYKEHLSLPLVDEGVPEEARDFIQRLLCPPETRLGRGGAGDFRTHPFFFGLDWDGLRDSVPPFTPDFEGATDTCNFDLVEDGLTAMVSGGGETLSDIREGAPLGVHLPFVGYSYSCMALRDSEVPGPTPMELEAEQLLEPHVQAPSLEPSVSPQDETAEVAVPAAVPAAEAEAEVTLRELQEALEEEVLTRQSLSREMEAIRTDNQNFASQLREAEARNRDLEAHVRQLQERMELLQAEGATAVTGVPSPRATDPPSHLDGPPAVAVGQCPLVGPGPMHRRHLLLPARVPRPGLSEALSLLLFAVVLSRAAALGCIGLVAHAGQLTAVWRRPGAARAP

First: CC(C)(C)c1cc(C=C(C#N)C#N)cc(Br)c1O
Second: O=[N+]([O-])/C=C/c1ccc2c(c1)OCO2
The residual activity of the first is lower: 107% for the first, 134% for the second.

First: N/C(=N\[N+](=O)[O-])N/N=C\c1ccc(-c2cccc([N+](=O)[O-])c2)o1
Second: COC(=O)[C@@]1(O)C[C@H]2O[C@]1(C)n1c3ccccc3c3c4c(c5c6ccccc6n2c5c31)C(=O)NC4
The residual activity of the first is higher: 84% for the first, 65% for the second.

Compared with CC(C)[C@H](CO)Nc1nc(Nc2cccc(Cl)c2)c2ncn(C(C)C)c2n1, CCn1cnc2c(Nc3cccc(Cl)c3)nc(N[C@@H]3CCCC[C@@H]3N)nc21 is lower in residual activity: 89% for the first, 80% for the second.

First: COc1ccc2c(c[n+](C)c3c4cc5c(cc4ccc23)OCO5)c1OC
Second: COc1cc2ncnc(Nc3ccc(OCc4ccccc4)cc3)c2cc1OC
The residual activity of the first is higher: 126% for the first, 103% for the second.

First: O=c1[nH]c2ccccc2n1C1CCN(Cc2ccc(-c3nc4cc5[nH]cnc5cc4nc3-c3ccccc3)cc2)CC1
Second: C[S+]([O-])c1ccc(-c2nc(-c3ccc(F)cc3)c(-c3ccncc3)[nH]2)cc1 (stereo not drawn)
The residual activity of the first is higher: 143% for the first, 102% for the second.

Going from c1cc(-c2cnn3cc(-c4ccc(OCCN5CCCCC5)cc4)cnc23)ccn1 to O=C1c2ccccc2-c2nc3nnnn3nc21, the residual activity rises from 80% to 148%.

With O=C1Nc2ccc3ncsc3c2/C1=C/c1c[nH]cn1 the residual activity was 105%.
